Assay results: the supplement of paper PMC4840960
Structures can show the parent of a compound that is named as a salt.

Test system: E18 rat cortical neuron-glia co-culture
Assay: myelination (MBP fiber length per Olig2+ nucleus), % of 1 µM DAPT response (DMSO = 0) (% of DAPT); higher = more myelination, active = 50 or more
Conditions: 5 µM; treatment time: 8 days (DIV5-DIV13)
How it was run: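 Four 10X fields in each of duplicate wells were analysed after cultures were fixed in 4 % paraformaldehyde and immunostained for MBP and Olig2, with DAPI as the nuclear counterstain. The cultures were papain-dissociated primary E18 rat cortical co-cultures at 20,000 cells/well on poly-d-lysine/laminin 96-well plates, dosed with library compounds at 1 or 5 µM in myelination medium from DIV5 to DIV13. The myelination readout was continuous straight MBP fiber length per Olig2+ nucleus, with 0.1 % DMSO set to 0 and a 1 µM positive control set to 100.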

myelination, inactive:
Clc1cccc(Cl)c1NC1=NCCN1 [Clonidine hydrochloride] -5.88
C[C@H]1C[C@@H]2[C@H]([C@@H](O)C[C@@]3(C)[C@H]2CC[C@]3(O)C(=O)CO)[C@@]2(C)C=CC(=O)C=C12 [Methylprednisolone] 2.01
CCOc1ccc2ccccc2c1C(=O)N[C@@H]1C(=O)N2[C@@H]1SC(C)(C)[C@@H]2C(=O)O [Nafcillin] -9.33
CC(C)(C(=O)c1cccnc1)c1cccnc1 [Metyrapone] -9.03
CC(=O)OCC(=O)[C@@]1(O)CC[C@H]2[C@@H]3CCC4=CC(=O)C=C[C@]4(C)[C@H]3[C@@H](O)C[C@@]21C [Prednisolone acetate] -10.6
NC[C@H](O)c1ccc(O)c(O)c1 [Norepinephrine] -38.4
Clc1ccccc1C(c1ccccc1)(c1ccccc1)n1ccnc1 [Clotrimazole] -27.1
O=C(O)COCCN1CCN(C(c2ccccc2)c2ccc(Cl)cc2)CC1 (stereo unspecified) [Virlix] -8.81
C[C@@H](O)[C@H]1C(=O)N2C(C(=O)O)=C(S[C@@H]3CN[C@H](C(=O)N(C)C)C3)[C@H](C)[C@H]12 [Meropenem] -19.5
CC(C)NCC(O)c1cc(O)cc(O)c1 (stereo unspecified) [Metaproterenol] -14.3
O=C(c1ccc(OCCN2CCCCC2)cc1)c1c(-c2ccc(O)cc2)sc2cc(O)ccc12 [Raloxifene] 13.4
